Experiment [1] is described as follows: sensitizers of A549 cells to miR-34 induction, primary screen, imaging, A549 dox-inducible miR-34, nuclei and caspase counts (AID 1347080;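 active means compounds whose cell count with miR-34 switched on is under 0.7 times the count with it off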). The settings on record: A549 miR-34 inducible, Hoechst nuclei count, 48 h.
A short description of experiment [2]: survival rescue of mitochondrial mutant cells in low glucose, primary screen, MELAS cybrids, Rieske KO mouse fibroblasts, CellTiter-Glo (AID 1508586).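 Further: z relative to plate mean and SD of compound and empty wells.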
Setting [3] is: stronger effect = lower value, cell number ratio, induced over uninduced.
The mark [4] stands for this setting: measured here: relative caspase fold change +Dox/-Dox.
The mark [5] stands for this setting: measured here: total cells with miR-34 induction, stronger effect = lower value.
[6] abbreviates: measured here: total cells without miR-34 induction.
Where [7] appears, read: MELAS cybrid survival, CellTiter-Glo 48 h, stronger effect = higher value.
Where [8] appears, read: Rieske KO mouse fibroblast survival, CellTiter-Glo 72 h.

Molecules are shown by their SMILES. Activity calls are given as the source filed them.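 How the source made its calls, unless noted: active means mean z-score across replicates of 1.96 or higher in either the MELAS or the Rieske mutant cell line; inactive means the rest.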
Further: test concentration not given here.

Consider `O=C(O)C(Cc1ccccc1[N+](=O)[O-])=NNC1=NC(c2ccc(Cl)c(Cl)c2)CS1` (configuration not stated), for which the results for the fold change in experiment [1] (setting [3]) and in experiment [1] (setting [4]) were 0.88 (inactive) and 0.284, respectively. In addition, the cell count in experiment [1] (setting [5]) is 6240; in experiment [1] (setting [6]), 7100. In addition, the z-score in experiment [2] (setting [7]) is -0.273 (inactive); in experiment [2] (setting [8]), 0.221.
With `CC1OC(OC2C(Oc3cc(O)c4c(c3)OC(c3ccc(O)cc3)CC4=O)OC(CO)C(O)C2O)C(O)C(O)C1O` (configuration not stated), the fold change was 1 (inactive) in experiment [1] (setting [3]) and 0.741 in experiment [1] (setting [4]). Also, the cell count in experiment [1] (setting [5]) was found to be 8310; in experiment [1] (setting [6]) it was 8300. Besides, the z-score in experiment [2] (setting [7]) is -0.421 (inactive); in experiment [2] (setting [8]) it was -0.0851.
For `Cc1cccc(C)c1OCC(=O)NC(Cc1ccccc1)C(O)CC(Cc1ccccc1)NC(=O)C(C(C)C)N1CCCNC1=O` (configuration not stated), the fold change in experiment [1] (setting [3]) was 1 (inactive); in experiment [1] (setting [4]), 0.797. Moreover, the cell count came out at 6290 in experiment [1] (setting [5]) and 6270 in experiment [1] (setting [6]). Besides, the z-score in experiment [2] (setting [7]) was -0.513 (inactive); in experiment [2] (setting [8]), 0.0231.
For the compound `COC1C=CC=C(C)C(=O)NC2=CC(=O)C(NCCN(C)C)=C(CC(C)CC(OC)C(O)C(C)C=C(C)C1OC(N)=O)C2=O` (configuration not stated), the fold change is 1.03 (inactive) in experiment [1] (setting [3]) and 1.2 in experiment [1] (setting [4]). Besides, the cell count came to 1450 in experiment [1] (setting [5]) and 1410 in experiment [1] (setting [6]). Also, the z-score in experiment [2] (setting [7]) is 2.44 (active); in experiment [2] (setting [8]), -2.5.
On to `COc1cc(CCC(C)=O)ccc1O`, for which the fold change in experiment [1] (setting [3]) is 0.964 (inactive); in experiment [1] (setting [4]), 0.351. Also, the cell count in experiment [1] (setting [5]) is 7540; in experiment [1] (setting [6]), 7830. Besides, the results for the z-score in experiment [2] (setting [7]) and in experiment [2] (setting [8]) were -0.174 (inactive) and -0.0455, respectively.
Take `CCOC(=O)C(CCc1ccccc1)NC(C)C(=O)N1C(=O)N(C)CC1C(=O)O` (configuration not stated): the fold change is 0.891 (inactive) in experiment [1] (setting [3]) and 1.39 in experiment [1] (setting [4]). The cell count came out at 7920 in experiment [1] (setting [5]) and 8880 in experiment [1] (setting [6]). The values for the z-score in experiment [2] (setting [7]) and in experiment [2] (setting [8]) were 0.163 (inactive) and -0.0366, respectively.
Regarding `Cc1cc(NC(=O)c2cccc(NC(=O)C=CCN(C)C)c2)ccc1Nc1nccc(-c2cccnc2)n1`, the fold change in experiment [1] (setting [3]) was 0.969 (inactive); in experiment [1] (setting [4]), 0.805. For the same compound, the cell count in experiment [1] (setting [5]) was determined as 6190; in experiment [1] (setting [6]), 6390. Further, the results for the z-score in experiment [2] (setting [7]) and in experiment [2] (setting [8]) were -0.659 (inactive) and 0.143, respectively.
As for `CC(NC(=O)C(O)C(C)C)C(=O)NC1C(=O)N(C)CCc2ccccc21` (configuration not stated), the fold change in experiment [1] (setting [3]) was 0.932 (inactive); in experiment [1] (setting [4]) it was 0.791. Moreover, the results for the cell count in experiment [1] (setting [5]) and in experiment [1] (setting [6]) were 7480 and 8020, respectively. Further, the z-score is -0.185 (inactive) in experiment [2] (setting [7]) and -1.14 in experiment [2] (setting [8]).
As to `N#CC1C[C@@H]2C[C@H]2N1C(=O)C(N)C12CC3CC(CC(O)(C3)C1)C2` (some centres not stated), the fold change in experiment [1] (setting [3]) is 0.986 (inactive); in experiment [1] (setting [4]), 0.858. The cell count in experiment [1] (setting [5]) worked out at 7460; in experiment [1] (setting [6]), 7570. For the same compound, the z-score in experiment [2] (setting [7]) is -0.404 (inactive); in experiment [2] (setting [8]) it was 0.586.
Take `COCC(NC(=O)c1cnc(C)s1)C(=O)NC(COC)C(=O)NC(Cc1ccccc1)C(=O)C1(C)CO1` (configuration not stated): the fold change in experiment [1] (setting [3]) is 0.898 (inactive); in experiment [1] (setting [4]), 1.09. The cell count in experiment [1] (setting [5]) was 714; in experiment [1] (setting [6]) it was 796. Besides, the z-score was 0.992 (inactive) in experiment [2] (setting [7]) and -0.399 in experiment [2] (setting [8]).
For `CC#C[C@@]1(O)CC[C@H]2[C@@H]3CCC4=CC(=O)CCC4=C3C(c3ccc(N(C)C)cc3)C[C@@]21C` (some centres not stated), the fold change in experiment [1] (setting [3]) is 0.891 (inactive); in experiment [1] (setting [4]), 1.53. For the same compound, the cell count came out at 6640 in experiment [1] (setting [5]) and 7460 in experiment [1] (setting [6]). The values for the z-score in experiment [2] (setting [7]) and in experiment [2] (setting [8]) were -0.469 (inactive) and 0.644, respectively.
Regarding `CC(C)CN(CC(O)C(Cc1ccccc1)NC(=O)OC1CCOC1)S(=O)(=O)c1ccc(N)cc1` (configuration not stated), the fold change is 0.88 (inactive) in experiment [1] (setting [3]) and 0.898 in experiment [1] (setting [4]). The cell count in experiment [1] (setting [5]) is 7780; in experiment [1] (setting [6]), 8840. Besides, the results for the z-score in experiment [2] (setting [7]) and in experiment [2] (setting [8]) were -0.312 (inactive) and 0.463, respectively.
With `COc1cc(F)c(C(C)C)cc1-c1ccc(C(F)(F)F)cc1CN1C(=O)OC(c2cc(C(F)(F)F)cc(C(F)(F)F)c2)C1C` (configuration not stated), the fold change is 0.899 (inactive) in experiment [1] (setting [3]) and 0.917 in experiment [1] (setting [4]). The cell count in experiment [1] (setting [5]) was determined as 8290; in experiment [1] (setting [6]), 9220. Further, the z-score in experiment [2] (setting [7]) was -0.143 (inactive); in experiment [2] (setting [8]), 0.372.
On to `Cc1cnc(NC(=O)Nc2cc(Br)c(C)cc2OCC2CNCCO2)cn1` (configuration not stated), for which the figures for the fold change in experiment [1] (setting [3]) and in experiment [1] (setting [4]) were 1.11 (inactive) and 0.742, respectively. For the same compound, the cell count was 1910 in experiment [1] (setting [5]) and 1730 in experiment [1] (setting [6]). For the same compound, the z-score was 0.916 (inactive) in experiment [2] (setting [7]) and -0.0359 in experiment [2] (setting [8]).
Consider `COc1ccc(CC2c3cc(OC)c(OC)cc3CC[N@+]2(C)CCC(=O)OCCCCCOC(=O)CC[N@@+]2(C)CCc3cc(OC)c(OC)cc3C2Cc2ccc(OC)c(OC)c2)cc1OC` (some centres not stated), for which the fold change in experiment [1] (setting [3]) is 0.844 (inactive); in experiment [1] (setting [4]), 1.36. In addition, the cell count was determined as 7940 in experiment [1] (setting [5]) and 9400 in experiment [1] (setting [6]). Besides, the z-score is -0.391 (inactive) in experiment [2] (setting [7]) and 0.533 in experiment [2] (setting [8]).
Consider `CCc1cccc2c3c([nH]c12)[C@](CC)(CC(=O)O)OCC3`, for which the figures for the fold change in experiment [1] (setting [3]) and in experiment [1] (setting [4]) were 0.926 (inactive) and 0.786, respectively. For the same compound, the cell count in experiment [1] (setting [5]) amounted to 7980; in experiment [1] (setting [6]), 8620. Besides, the z-score in experiment [2] (setting [7]) is -0.475 (inactive); in experiment [2] (setting [8]), -0.00521.
For the compound `CN(C)C(=O)c1ccc(S(=O)(=O)c2ccc(NC(=O)C(C)(O)C(F)(F)F)c(Cl)c2)cc1` (configuration not stated), the fold change is 0.887 (inactive) in experiment [1] (setting [3]) and 0.601 in experiment [1] (setting [4]). The cell count is 6480 in experiment [1] (setting [5]) and 7310 in experiment [1] (setting [6]). For the same compound, the z-score in experiment [2] (setting [7]) is -0.391 (inactive); in experiment [2] (setting [8]), -0.0234.
On to `CCC(C)C(NC(=O)C(CCC(=O)O)NC(=O)C(CC(C)C)NC(=O)C1CN=C(C(N)C(C)C)S1)C(=O)NC1CCCCNC(=O)C(CC(N)=O)NC(=O)C(CC(=O)O)NC(=O)C(Cc2cnc[nH]2)NC(=O)C(Cc2ccccc2)NC(=O)C(C(C)CC)NC(=O)C(CCCN)NC1=O` (configuration not stated), for which the fold change is 1.05 (inactive) in experiment [1] (setting [3]) and 0.927 in experiment [1] (setting [4]). For the same compound, the values for the cell count in experiment [1] (setting [5]) and in experiment [1] (setting [6]) were 7610 and 7240, respectively. For the same compound, the z-score in experiment [2] (setting [7]) was -0.25 (inactive); in experiment [2] (setting [8]), -0.261.
Regarding `CC(NC(=O)C(O)c1cc(F)cc(F)c1)C(=O)NC1C(=O)N(C)c2ccccc2-c2ccccc21` (configuration not stated), the results for the fold change in experiment [1] (setting [3]) and in experiment [1] (setting [4]) were 0.896 (inactive) and 0.875, respectively. For the same compound, the cell count in experiment [1] (setting [5]) is 8040; in experiment [1] (setting [6]), 8970. For the same compound, the values for the z-score in experiment [2] (setting [7]) and in experiment [2] (setting [8]) were -0.323 (inactive) and 1.18, respectively.
As to `CNC(=O)c1cccc(-c2ccc3c(N4CCOCC4C)nc(N4CCOCC4C)nc3n2)c1` (configuration not stated), the fold change in experiment [1] (setting [3]) was 1 (inactive); in experiment [1] (setting [4]), 0.416. Moreover, the cell count was 3420 in experiment [1] (setting [5]) and 3410 in experiment [1] (setting [6]). Further, the z-score was 3.83 (active) in experiment [2] (setting [7]) and -2.15 in experiment [2] (setting [8]).
Turning to `COC1CC2CCC(C)[C@](O)(O2)C(=O)C(=O)N2CCCC[C@H]2C(=O)OC(C(C)CC2CCC(n3cnnn3)C(OC)C2)CC(=O)C(C)C=C(C)C(O)C(OC)C(=O)C(C)CC(C)C=CC=CC=C1C` (some centres not stated), the fold change in experiment [1] (setting [3]) was 1.13 (inactive); in experiment [1] (setting [4]), 0.353. Further, the results for the cell count in experiment [1] (setting [5]) and in experiment [1] (setting [6]) were 5100 and 4500, respectively. Moreover, the z-score was 3.99 (active) in experiment [2] (setting [7]) and 2.04 in experiment [2] (setting [8]).
For the compound `CC(C)C(=O)Oc1ccc(CO)cc1C(CCN(C(C)C)C(C)C)c1ccccc1` (configuration not stated), the results for the fold change in experiment [1] (setting [3]) and in experiment [1] (setting [4]) were 0.941 (inactive) and 0.385, respectively. In addition, the cell count in experiment [1] (setting [5]) is 8240; in experiment [1] (setting [6]) it was 8760. The results for the z-score in experiment [2] (setting [7]) and in experiment [2] (setting [8]) were 0.0306 (inactive) and 0.055, respectively.

The record behind these values is PubChem BioAssay.
